# An excerpt weighted towards active compounds, which were near 2.6% of everything screened.
# Cruzain Triton – blocks cruzain activity in presence of Triton detergent; Potency, µM, for inactives: max response, negative = inhibition, usual class: inhibitors; 200,000 tested, 0.43% active; purified cruzain, Z-FR-AMC fluorescence, 0.01% Triton;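 also: plate controls were neutral wells for no effect and buffer without enzyme for full effect; nearly all actives have a fitted effect of over 40% in size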
# Target sequence (P25779 123-467 limits assumed): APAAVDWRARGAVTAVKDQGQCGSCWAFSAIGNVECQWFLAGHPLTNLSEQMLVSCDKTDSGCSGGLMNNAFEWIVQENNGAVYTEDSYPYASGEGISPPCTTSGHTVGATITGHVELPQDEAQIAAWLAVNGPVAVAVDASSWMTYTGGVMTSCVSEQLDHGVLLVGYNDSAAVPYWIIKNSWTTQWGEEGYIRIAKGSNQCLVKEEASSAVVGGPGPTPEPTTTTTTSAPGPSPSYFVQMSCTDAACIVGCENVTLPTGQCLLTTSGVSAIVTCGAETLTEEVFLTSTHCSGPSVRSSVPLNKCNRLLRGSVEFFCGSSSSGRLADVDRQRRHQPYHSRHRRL
#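 Cysteine protease activity tested under reducing, mildly acidic conditions (100 mM sodium acetate pH 5.5, 5 mM DTT) plus 0.01% Triton X-100. Cruzain 1.5 nM; substrate Z-FR-AMC 2 uM; 15 min compound preincubation at room temperature.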
# Cruzain inh noDet – cruzain (T. cruzi) inhibition without detergent. P25779. purified cruzain, Z-FR-AMC fluorescence, no detergent. Potency, µM, inactives show max response, negative = inhibition, actives largely listed as inhibitors. 200,000 tested, 2.3% active;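 also: plate controls were enzyme without inhibitor for no effect and buffer without enzyme for full effect; nearly all actives have a fitted effect of over 40% in size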
#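 Detergent-free condition (0.00005% Triton X-100) in acetate buffer pH 5.5 with DTT. 1.5 nM enzyme and compound were pre-mixed 15 min, then 2 uM Z-FR-AMC substrate added; reaction progress from fluorescence change between first and third reads (60 s).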
# Active calls of the source: *; ? = inconclusive; ! = not confirmed by another sample. Calls follow the shape of the dose curve; as a rule, active = well fitted curve in the direction sought with a large enough effect; inconclusive = small, poorly fitted or top-dose-only effect, or another doubt; inactive = no such curve, though single readings can be large; an effect the other way counts as inactive or inconclusive. Potency is read from the fitted curve at half-maximal effect.
SMILES,Cruzain Triton,Cruzain inh noDet
CCCCCn1c(N)c(-c2nc3ccccc3o2)c2c([N+](=O)[O-])nn(CC)c(=O)c21,-5%,10µM*
CCCCc1ccc(-c2c(C#N)c(N)nc3c2CCCC3)s1,5%,25µM*
Cc1cccc(CNC(=O)CCCN2C(=O)CCn3nc(-c4cccn4C)cc32)c1,-2%,?
COc1ccc(NC(=O)c2c(NCc3cccs3)sc3c2CCCCC3)c(OC)c1,-14%,0%
Cc1ccc(S(=O)(=O)N2CCCCC2)cc1NC(=O)COC(=O)CNC(=O)c1cc(Cl)cc([N+](=O)[O-])c1,10µM*,20µM*
CCCCC(=O)OCC(=O)Nc1ccc(OC(F)F)cc1,1%,-12%
COc1ccc(S(=O)(=O)c2c(Nc3cccc(C)c3C)sc(C(=O)c3ccccc3)c2N)cc1,-3%,6.3µM*
CCOC(=O)c1cc(C)n(CC2CCC(C(=O)Nc3ccc(OCC)cc3)CC2)c1C (configuration not stated),-3%,14%
c1cc2c3c(cccc3c1)NC1(CCCCCC1)N2,-1%,13µM*
CCOc1ccc2nc(NC(=O)CS(=O)(=O)c3ccc(Cl)cc3)sc2c1,-10%,5µM*
COC(=O)c1ccc2c(c1)c(I)c(-c1ccc(OC)cc1)n2C,3%,?
Cn1cc(/C=C2/SC(=O)N(CC(=O)Nc3ccc4c(c3)OCO4)C2=O)c2ccccc21,-1%,25µM*
Cc1ccc2cc(CN(Cc3ccc4c(c3)OCO4)Cc3nnnn3Cc3ccco3)c(=O)[nH]c2c1C,-1%,32µM*
CCc1cc2cc3c(cc2nc1SCC(=O)Nc1nccs1)OCO3,1%,20µM*
COC(=O)c1sccc1NC(=O)/C=C\c1ccc(Cl)cc1Cl,3%,3.2µM*
COc1ccc(C(=O)N2CCC[C@@]3(CCN(c4ncccn4)C3)C2)cc1,1%,-7%
O=C1CCCc2[nH]c(=O)c(-c3nc(-c4cccc([N+](=O)[O-])c4)cs3)cc21,-6%,17%
O=C1N/C(=C/c2ccc(N3CCCC3)cc2)C(=O)N1c1ccccc1,-6%,3.2µM*
CCn1c(CNc2ccc(F)cc2)nnc1SCCN1CCCCC1,-1%,-1%
COc1cccc(-c2cn3c(n2)sc2cc(C(=O)NCCCc4ccccc4)ccc23)c1,-4%,8%
CNc1oc(C)nc1S(=O)(=O)c1ccc(C)cc1,-1%,-5%
O=C(CSc1nnc(-c2ccccc2)o1)n1c2c(c3ccccc31)CCCC2,0%,25µM*
Cc1ccccc1-c1ccc(C(=O)NCc2ccccc2)o1,-2%,8%
CCCN1CCN(c2nnc(-n3cccc3C(=O)Nc3ccccc3C(F)(F)F)s2)CC1,-1%,-5%
Cc1ccc(-c2nn3c(-c4cccc(Cl)c4)nnc3s2)cc1,-6%,?
SMILES,Cruzain Triton,Cruzain inh noDet
O=C(c1cc2sccc2n1Cc1ccccc1)N1CCN(c2nc3ccccc3s2)CC1,-4%,7.9µM*
O=C(NCCc1ccccc1)C(=O)N/N=C/c1ccc2c(c1)OCO2,5%,20µM*
CCCCCCN(C(=O)CCCCCN1C(=O)NC(c2ccc(-c3ccccc3)cc2)C(C(=O)OCc2ccccc2)=C1C)C(C(=O)NCCCC)c1ccc(O)cc1 (configuration not stated),-1%,6.3µM*
O=C(NCCc1ccccc1)/C(=C\c1ccc([N+](=O)[O-])cc1)NC(=O)c1ccc(Br)cc1,-2%,6.3µM*
N#CC1=C(S)N=C(N)C(c2nc(-c3ccccc3)cs2)C12CCCCC2 (configuration not stated),0%,0%
COC(=O)C1=C(c2ccccc2)c2ccccc2S(=O)(=O)N1CC(=O)Nc1ccccc1Cl,-6%,-22%
COc1ccc(C)cc1Nc1nc(-c2c[nH]c3ccccc23)cs1,-3%,16µM*
CC(C)(C)C(=O)[C@@H]1[C@@H]2C(=O)N(C3CCCCC3)C(=O)[C@@H]2[C@H]2c3ccccc3C=CN12,2%,?
CCc1ccc(NC(=O)CC2C(=O)N(c3cccc(C)c3)C(=O)N2Cc2cccs2)cc1 (configuration not stated),-9%,0%
CCn1c2ccccc2c2cc(/C(C)=N/O)ccc21,-10%,2%
O=C(CNC(=O)c1ccc(Br)cc1)NCCc1nc2ccccc2[nH]1,-9%,8%
CCN1C(C(=O)c2ccccc2)=C(Nc2ccccc2C)c2ccccc2S1(=O)=O,-7%,?
C#CCOC(=O)NC(/C=C/CCCC)c1ccccc1 (configuration not stated),1%,-4%
Cc1ccc(NC(=O)N2CCN(c3nnc(C)c4c(C)n(-c5ccccc5)nc34)CC2)cc1Cl,-1%,-5%
COC(=O)COc1ccc2oc(-c3ccc(OC)cc3)cc(=O)c2c1,-1%,-8%
Cc1ccc(C)c2c(SC(C)C(=O)NCc3ccco3)nc(-c3ccccc3)nc12 (configuration not stated),-8%,4µM*
COC(=O)[C@@]1(Cc2ccc(OC)cc2)[C@H]2c3cc(C(=O)N(C)C)n(Cc4nc5ccccc5[nH]4)c3C[C@H]2CN1C(=O)c1ccccc1,0%,?
COc1ccc(OC)c2sc(NC(=O)c3ccc(Br)s3)nc12,-5%,16µM*
[Cl][Pd][Cl].[S-]C1=C2N=CN[C-]2[NH+]=C[N-]1.[S-]c1ncnc2[nH]cnc12,6%,1%
CCOc1cc(CN2CCN(S(=O)(=O)c3ccc(C)cc3)CC2)ccc1OC,-2%,15%
N#Cc1cc(-c2ccccc2)nc(Oc2ccccc2)n1,16µM*,-25%
CCOC(=O)c1c(-c2ccc(OC)c(OC)c2)csc1NC(=O)c1ccc(C)cc1,-2%,5%
Cc1ccc(S(=O)(=O)c2nnn3c2nc(NC(C)c2ccccc2)c2sccc23)cc1 (configuration not stated),1%,-9%
CCCCN(C)CCCNC(=O)Cn1ncc2c3ccccc3n(Cc3cc(C)ccc3C)c2c1=O,2%,-2%
O=C(NCc1ccccc1Cl)c1ccc(NC(=O)N2CCCCc3ccccc32)cc1,3%,0%
SMILES,Cruzain Triton,Cruzain inh noDet
CCCCn1c(Nc2ccccc2)nc2ccccc21,1%,-5%
CC(C)c1ccc(NC(=O)c2ccc(NC(=O)CCS(=O)(=O)c3cccs3)cc2)cc1,-4%,32µM*
CCOc1ccc(N2Cc3ccccc3C2)cc1,4%,16µM*
Cc1cc(C(=O)OCC(=O)NC(C)(C)C)c2ccccc2n1,2%,-1%
CCOC(=O)c1c(S(=O)(=O)N2CCCC(C(=O)N3CCN(c4ccc(F)cc4)CC3)C2)c(C)n(C)c1C (configuration not stated),0%,?
O=C(c1cc2sccc2n1Cc1ccccc1)N1CCCc2ccccc21,-3%,20µM*
COC(=O)c1c(SCC(=O)Nc2cc(C)cc(C)c2)[nH]c2ccccc2c1=O,-13%,?
Cc1ccccc1Cn1cc(S(=O)(=O)CC(=O)Nc2nccs2)c2ccccc21,-7%,16µM*
COc1cccc(CNc2cc(C)nc3nc(-c4ccc(C)cc4)nn23)c1,-1%,-1%
Cc1cc(C)c(NC(=O)C2c3ccccc3Oc3ccccc32)c(C)c1,4%,13µM*
C=CCSc1nnc(NC(=O)CSc2ccccn2)s1,1%,-2%
COC(=O)c1c(NC(=O)c2c(C)noc2C)sc2c1CCCCCC2,5%,-4%
COc1ccc(OC)c(-c2cc(C(=O)Nc3c(C)nn(Cc4ccc(C)cc4)c3C)no2)c1,-5%,5%
COC(=O)N1CCC2(CCCN(c3ccccn3)C2)CC1,-2%,0%
COCCn1c(C)cc(O)c(C(c2ccc(OC)cc2)N2CCN(c3ccccc3)CC2)c1=O (configuration not stated),2%,21%
CN(C)S(=O)(=O)c1ccc(NC(=O)c2cc(F)c(F)cc2Cl)cc1,-4%,10%

# From PubChem
